Six molecules from PubChem BioAssay can be followed below.

Assay [1] deals with Plasmodium falciparum Sir2 (PF13_0152, Sir2A). Description: pfSir2 binders on small-molecule microarrays, primary screen, biochemical, small-molecule microarray, 635 nm fluorescence (AID 1098).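 Note: score merges spot fluorescence intensity with its signal-to-noise ratio.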 Particulars: small-molecule microarray binding, fluorescence 635 nm; higher = more signal.
A short description of assay [2]: small-molecule microarray binders of probe aDKK1, primary screen, biochemical, biotinylated probe, 635/667 nm fluorescence (AID 1099).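 Note: score merges 667nm spot fluorescence with signal to noise across triplicate slides.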 Conditions: higher = more signal.
The nature of assay [3]: small-molecule microarray binders of probe aCHRDL2, primary screen, biochemical, biotinylated probe, 635/667 nm fluorescence (AID 1100). Particulars: higher = more signal.
Assay [4] is described as follows: splicing luciferase reporter signal modulators, primary screen, spliceosome inhibition project, cell-based, HEK293, splice +/- reporter (AID 1101).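 Note: HEK293 cells carrying a splicing-competent luciferase reporter gene; test concentration not given here.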 Particulars: luminescence, 24 h, higher = more signal, called active from +8 up or from −8 down.
Assay [5] concerns the target Fibroblast growth factor 10 (Homo sapiens) (UniProt O15520). Nature of the assay: FGF10 binders on small-molecule microarrays, primary screen, biochemical, small-molecule microarray, 635 nm fluorescence (AID 1102). Particulars: FGF10 binding, fluorescence 635 nm, higher = more signal.
For assay [6], the system named is glycogen synthase kinase-3 (GSK3A per assay name; protocol says GSK3B). Description: GSK3 binders on small-molecule microarrays, primary screen, biochemical, small-molecule microarray, 635 nm fluorescence, GSK3A (AID 1103). Note: the record names both GSK3A and GSK3B. Particulars: small-molecule microarray binding, fluorescence 635 nm; higher = more signal.
Assay [7] addresses Epidermal growth factor receptor (Homo sapiens) (UniProt P00533). Nature of the assay: EGFR binders on small-molecule microarrays, primary screen, biochemical, small-molecule microarray, 635 nm fluorescence (AID 1104).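 Note: score merges 667 nm emission intensity with spot signal to noise over triplicate slides.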 Conditions: EGFR binding, higher = more signal.
The target of assay [8] is Follistatin-related protein 3 (Homo sapiens) (UniProt O95633). Nature of the assay: FSTL3 binders on small-molecule microarrays, primary screen, biochemical, small-molecule microarray, 635 nm fluorescence (AID 1105).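 Note: score merges emission near 667 nm and signal to noise per printed spot across three slides.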 Particulars: FSTL3 binding, higher = more signal.
For assay [9], the target named is Dickkopf-related protein 1 (Homo sapiens) (UniProt O94907). Nature of the assay: DKK1 binders on small-molecule microarrays, primary screen, biochemical, small-molecule microarray, 635 nm fluorescence scan (AID 1106).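 Note: score merges emission near 667 nm with signal to noise over three replicate slides.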 Particulars: DKK1 binding, higher = more signal.
The test system of assay [10] is Inhibin beta A chain (activin A). Description: INHBA (activin A) binders on microarrays, primary screen, biochemical, small-molecule microarray, 635 nm fluorescence scan (AID 1107).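 Note: mouse activin A protein probed at 4.33 µg/mL on printed slides; score merges bound-protein fluorescence near 667 nm with spot signal-to-noise.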 Particulars: small-molecule microarray binding, higher = more signal.
Assay [11] concerns Human papillomavirus type 1a protein E7 (residues 44-93). Description: HPV1a E7 fragment binders on microarrays, primary screen, biochemical, small-molecule microarray, residues 44-93, 635 nm fluorescence (AID 1108).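 Note: E7 fragment applied at 1 µg/mL in TBST for 1 h at 4 C; score combines spot fluorescence with its signal to noise ratio.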 Particulars: small-molecule microarray binding, fluorescence 635 nm; higher = more signal.
Assay [12] can be described thus: modulators of HCV replicon luciferase signal, primary screen, HCV replication inhibitor project, Huh7 cells, luciferase reporter (AID 1109).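 Note: huh7 hepatoma cells harbouring a luciferase neomycin HCV replicon reporter; luciferase luminescence as measure of HCV replicon replication; test concentration not given here.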 Conditions: 48 h, higher = more signal.
Assay [13] deals with Left-right determination factor 2 (Homo sapiens) (UniProt O00292). Description: LEFTY2 binders on small-molecule microarrays, primary screen, biochemical, small-molecule microarray, 635 nm fluorescence scan (AID 1110). Conditions: LEFTY2 binding, higher = more signal.
Assay [14] concerns the target Calmodulin-1 (Homo sapiens) (UniProt P0DP23). Description: CALM1 binders on microarrays, EGTA buffer, profiling panel, biochemical, small-molecule microarray, Cy5-labelled CALM1 (AID 1111).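 Note: labelled calmodulin applied in Tris saline Tween buffer holding calcium plus EGTA and DTT.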 Particulars: Cy5-CALM1 binding fluorescence, higher = more signal.
For assay [15] the target is unchanged. Description: calcium-bound CALM1 binders on microarrays, profiling panel, artefact control for SMM control-protein annotation, biochemical, small-molecule microarray, Cy5-labelled CALM1, plus calcium (AID 1112).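 Note: score merges spot fluorescence with signal to noise from triplicate slides.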 Particulars: Cy5-CALM1 binding fluorescence, higher = more signal.
Assay [16] can be described thus: small-molecule microarray binders of probe aWnt5a, primary screen, biochemical, biotinylated probe, 635/667 nm fluorescence (AID 1113).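 Note: score merges 667 nm fluorescence intensity with signal-to-noise per printed feature.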 Conditions: higher = more signal.
Assay [17] in a line: small-molecule microarray binders of probe aShh, primary screen, biochemical, biotinylated probe, 635/667 nm fluorescence (AID 1114).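 Note: probe is biotin-labelled aShh protein from a stem cell growth factor screen; measures binding of labelled protein to compounds printed on the slide; score merges feature fluorescence at 667 nm with signal-to-noise.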 Conditions: higher = more signal.
The nature of assay [18]: small-molecule microarray binders of probe aNog, primary screen, biochemical, biotinylated probe, 635/667 nm fluorescence (AID 1115).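 Note: probe is biotinylated aNog protein used at 0.15 µg/mL for 1 h at 4 C; z-score combines 667 nm fluorescence of each spot with its signal to noise.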 Conditions: higher = more signal.
Assay [19] addresses Torsin-1A-interacting protein 1 (Homo sapiens) (UniProt Q5JTV8). Nature of the assay: LAP1 binders from COS7 cell lysate, primary screen, small-molecule microarray, 635/667 nm fluorescence (AID 1116). Particulars: COS7-hLAP1 lysate binding, 635 nm fluorescence, higher = more signal.
Assay [20] addresses Alpha-bungarotoxin (Bungarus multicinctus) (UniProt P60615). Description: alpha-bungarotoxin binders on microarray, profiling panel, artefact control for SMM control protein annotation, biochemical, small-molecule microarray, Alexa647 label, 635/667 nm fluorescence (AID 1117). Particulars: alpha-BTX-A647 binding fluorescence, higher = more signal.

Active and inactive are the calls of the source.

Sequence of Left-right determination factor 2 (Homo sapiens) (O00292 whole entry, looked up): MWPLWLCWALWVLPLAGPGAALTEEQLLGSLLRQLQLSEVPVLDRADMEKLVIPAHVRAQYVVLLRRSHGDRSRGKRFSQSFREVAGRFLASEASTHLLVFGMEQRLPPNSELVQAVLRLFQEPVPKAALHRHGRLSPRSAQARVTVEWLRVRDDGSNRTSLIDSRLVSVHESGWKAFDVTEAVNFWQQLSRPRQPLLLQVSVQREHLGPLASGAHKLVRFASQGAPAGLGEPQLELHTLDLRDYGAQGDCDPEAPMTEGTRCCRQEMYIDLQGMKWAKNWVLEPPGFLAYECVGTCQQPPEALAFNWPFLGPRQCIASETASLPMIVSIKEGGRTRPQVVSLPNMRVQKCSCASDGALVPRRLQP
Sequence of Epidermal growth factor receptor (Homo sapiens) (P00533 whole entry, looked up): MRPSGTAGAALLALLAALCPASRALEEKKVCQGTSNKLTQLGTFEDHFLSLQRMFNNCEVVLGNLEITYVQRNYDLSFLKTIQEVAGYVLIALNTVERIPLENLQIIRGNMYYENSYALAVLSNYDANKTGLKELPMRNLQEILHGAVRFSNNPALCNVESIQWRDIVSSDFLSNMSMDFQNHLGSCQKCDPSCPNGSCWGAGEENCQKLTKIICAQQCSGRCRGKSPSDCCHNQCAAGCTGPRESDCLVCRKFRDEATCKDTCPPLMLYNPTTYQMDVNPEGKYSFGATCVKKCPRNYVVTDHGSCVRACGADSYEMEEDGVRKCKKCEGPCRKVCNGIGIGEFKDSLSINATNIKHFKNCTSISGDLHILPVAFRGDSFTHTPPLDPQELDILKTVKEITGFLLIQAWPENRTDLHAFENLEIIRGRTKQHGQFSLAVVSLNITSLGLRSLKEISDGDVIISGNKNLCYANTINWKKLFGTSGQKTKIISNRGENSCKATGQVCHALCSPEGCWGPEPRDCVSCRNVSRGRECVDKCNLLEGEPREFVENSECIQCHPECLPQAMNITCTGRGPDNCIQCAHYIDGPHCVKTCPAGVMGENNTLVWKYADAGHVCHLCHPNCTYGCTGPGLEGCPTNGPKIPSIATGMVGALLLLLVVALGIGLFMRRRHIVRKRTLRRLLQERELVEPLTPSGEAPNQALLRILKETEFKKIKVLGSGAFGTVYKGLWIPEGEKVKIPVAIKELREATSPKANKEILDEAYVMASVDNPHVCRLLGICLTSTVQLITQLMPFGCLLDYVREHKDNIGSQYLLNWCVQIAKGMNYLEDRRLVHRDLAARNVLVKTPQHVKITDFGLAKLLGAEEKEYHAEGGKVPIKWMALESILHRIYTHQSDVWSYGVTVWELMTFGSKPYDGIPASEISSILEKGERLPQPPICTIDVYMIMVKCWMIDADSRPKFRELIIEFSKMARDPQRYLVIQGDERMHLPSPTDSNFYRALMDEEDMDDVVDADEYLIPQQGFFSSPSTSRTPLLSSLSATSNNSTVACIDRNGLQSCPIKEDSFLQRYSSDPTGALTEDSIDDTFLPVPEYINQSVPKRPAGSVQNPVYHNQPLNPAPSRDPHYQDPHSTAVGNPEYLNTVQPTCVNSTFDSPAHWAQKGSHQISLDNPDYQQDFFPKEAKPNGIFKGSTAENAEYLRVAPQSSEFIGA
Sequence of Torsin-1A-interacting protein 1 (Homo sapiens) (Q5JTV8 whole entry, looked up): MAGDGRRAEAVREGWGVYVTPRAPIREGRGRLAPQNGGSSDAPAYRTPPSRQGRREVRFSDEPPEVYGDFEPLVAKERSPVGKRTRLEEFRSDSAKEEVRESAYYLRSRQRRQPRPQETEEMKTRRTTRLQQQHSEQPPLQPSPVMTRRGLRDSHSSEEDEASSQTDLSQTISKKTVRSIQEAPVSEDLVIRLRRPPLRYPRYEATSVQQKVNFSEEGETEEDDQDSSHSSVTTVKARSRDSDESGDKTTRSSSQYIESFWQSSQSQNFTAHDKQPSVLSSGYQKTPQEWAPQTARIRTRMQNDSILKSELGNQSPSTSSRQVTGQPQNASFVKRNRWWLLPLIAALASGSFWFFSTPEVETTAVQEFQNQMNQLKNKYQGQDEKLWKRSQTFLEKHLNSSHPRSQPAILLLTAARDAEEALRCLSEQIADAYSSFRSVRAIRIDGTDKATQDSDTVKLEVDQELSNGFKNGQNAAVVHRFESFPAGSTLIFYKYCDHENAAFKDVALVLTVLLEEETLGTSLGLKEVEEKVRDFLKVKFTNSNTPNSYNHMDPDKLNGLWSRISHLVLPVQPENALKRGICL
Sequence of Fibroblast growth factor 10 (Homo sapiens) (O15520 whole entry, looked up): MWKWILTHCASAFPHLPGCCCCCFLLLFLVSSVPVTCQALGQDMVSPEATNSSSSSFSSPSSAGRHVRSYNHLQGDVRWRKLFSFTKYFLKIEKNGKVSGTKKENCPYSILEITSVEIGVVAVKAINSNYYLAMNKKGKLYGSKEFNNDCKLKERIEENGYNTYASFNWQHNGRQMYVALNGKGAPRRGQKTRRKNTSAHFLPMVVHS
Sequence of Alpha-bungarotoxin (Bungarus multicinctus) (P60615 whole entry, looked up): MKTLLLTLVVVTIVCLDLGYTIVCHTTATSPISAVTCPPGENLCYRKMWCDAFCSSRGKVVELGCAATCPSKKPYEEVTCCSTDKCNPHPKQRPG
Sequence of Dickkopf-related protein 1 (Homo sapiens) (O94907 whole entry, looked up): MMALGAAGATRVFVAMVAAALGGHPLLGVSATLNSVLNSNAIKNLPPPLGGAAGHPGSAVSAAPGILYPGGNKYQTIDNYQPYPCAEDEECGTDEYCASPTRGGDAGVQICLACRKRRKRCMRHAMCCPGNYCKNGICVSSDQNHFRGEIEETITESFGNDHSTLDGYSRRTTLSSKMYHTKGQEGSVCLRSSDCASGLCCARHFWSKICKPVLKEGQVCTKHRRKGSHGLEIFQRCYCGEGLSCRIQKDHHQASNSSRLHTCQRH
Sequence of Follistatin-related protein 3 (Homo sapiens) (O95633 whole entry, looked up): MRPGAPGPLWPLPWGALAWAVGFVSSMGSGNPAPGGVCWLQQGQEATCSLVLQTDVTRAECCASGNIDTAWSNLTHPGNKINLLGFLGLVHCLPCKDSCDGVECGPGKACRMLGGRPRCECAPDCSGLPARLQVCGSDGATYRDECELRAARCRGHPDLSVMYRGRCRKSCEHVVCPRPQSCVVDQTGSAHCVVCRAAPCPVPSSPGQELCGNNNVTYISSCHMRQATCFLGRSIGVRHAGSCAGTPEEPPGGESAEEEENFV

For the molecule `COc1ccc([Si](C)(C)[C@@H]2[C@@H](CCn3cc([C@H](O)c4ccccc4)nn3)O[C@]3(C(=O)N(Cc4ccc(N5C(=O)c6cccc7cccc5c67)cc4)c4ccccc43)[C@H]2C)cc1`, the composite z-score in [1] was 0.286; in assay [2] it was -0.187; in assay [3] it was -0.0017; in assay [5], -0.456; in [6] it was -0.513; in assay [7], -0.471. Also, the composite z-score in [8] is -0.586; in [9], -0.795; in assay [10], -0.409; in [11], 0.314; in [13] it was -0.556; in assay [14], 0.273. Besides, the composite z-score was 0.702 in assay [15]; -0.154 in assay [16]; -0.0904 in assay [17]; -0.131 in assay [18]; -0.0215 in [19]; 0.152 in [20]. Further, the z-score was -1.5 (inactive) in assay [4] and -2.88 in assay [12].

On to `O=C1OCCC=C[C@H]2OC34C=CCN(c5ccc6ccccc6c5)C(=O)[C@H]3N(CCCCCO)C(=O)[C@@H]4C12` (stereo not given in full), for which the composite z-score in [1] was 1.8; in assay [2] it was 0.0672; in assay [3], 0.597; in assay [5], -0.408; in assay [6] it was -0.224; in assay [7], -0.162. Also, the composite z-score was -0.662 in assay [8]; -0.731 in [9]; 0.218 in [10]; 0.444 in assay [11]; -1.05 in [13]; -0.491 in assay [14]. Also, the composite z-score is -0.0432 in assay [15]; -0.147 in [16]; -0.0011 in assay [17]; 0.438 in assay [18]; 1.92 in assay [19]; -0.264 in assay [20]. In addition, the values for the z-score in [4] and in assay [12] were -0.606 (inactive) and -0.345, respectively.

For `CO[C@H]1O[C@H](CO)[C@@H](OC(=O)Nc2ccc3c(c2)OCO3)[C@H](OC(=O)Nc2ccccc2)[C@H]1OC(=O)Nc1ccccc1`, the composite z-score in assay [1] was 1.48; in assay [2], 0.132; in assay [3], 0.398; in [5], 0.892; in assay [6] it was 1.29; in [7], -0.0701. In addition, the composite z-score in assay [8] was determined as 0.848; in assay [9] it was 0.295; in assay [10], 0.395; in assay [11], 1.5; in assay [13], 0.0544; in [14], 1.36. In addition, the composite z-score was -0.905 in assay [15]; -0.0519 in [16]; 0.275 in assay [17]; 0.909 in [18]; 1.47 in assay [19]; 1.74 in assay [20]. Besides, the results for the z-score in [4] and in [12] were 1.89 (inactive) and -3.44, respectively.

Take `COC(=O)[C@@]1(Cc2ccccc2)[C@H]2c3cc(C(=O)N4CCCC4)n(Cc4ccc(C)o4)c3C[C@H]2CN1C(=O)c1ccccc1`: the composite z-score was 1.21 in [1]; 0.526 in assay [2]; 1.13 in [3]; -0.143 in assay [5]; 0.0411 in [6]; 0.36 in assay [7]. Besides, the composite z-score is 0.276 in assay [8]; -0.578 in assay [9]; 1.23 in assay [10]; 0.114 in assay [11]; -0.334 in assay [13]; 1.58 in [14]. The composite z-score is -0.149 in [15]; -0.213 in assay [16]; -0.214 in assay [17]; -0.153 in assay [18]; 0.618 in [19]; 0.326 in assay [20]. Also, the z-score was -2.62 (inactive) in [4] and -1.82 in assay [12].

With `O=C1OCC=C[C@H]2OC34C=CCN(c5ccc6ccccc6c5)C(=O)[C@H]3N(CCCO)C(=O)[C@@H]4[C@@H]12` (stereo not given in full), the composite z-score in assay [1] is 1.17; in assay [2] it was 0.0114; in [3], 0.899; in assay [5], -0.709; in assay [6] it was -1.34; in assay [7], -1.15. The composite z-score in [8] is -0.699; in assay [9], -1.06; in [10], 0.374; in assay [11], -0.522; in [13], -0.842; in assay [14], -0.0892. Moreover, the composite z-score in assay [15] was 0.172; in [16], -0.124; in assay [17], -0.15; in [18], 0.135; in assay [19] it was 0.208; in [20], -0.871. The z-score in [4] was -1.72 (inactive); in [12], -0.805.

Take `CN1C(=O)C2C(C1=O)C1C=C(CCCO)C2C(c2cccs2)N1C` (stereo not given): the composite z-score is 1.78 in [1]; -0.722 in assay [2]; -0.681 in [3]; 0.248 in assay [5]; -0.76 in [6]; -0.106 in assay [7]. Moreover, the composite z-score is -0.473 in assay [8]; -0.559 in assay [9]; 0.561 in assay [10]; 0.0537 in assay [11]; -0.676 in [13]; 0.203 in assay [14]. Besides, the composite z-score in assay [15] is 0.451; in [16], -0.0462; in assay [17], 0.469; in [18], -0.395; in [19] it was -0.646; in [20], -0.513. For the same molecule, the z-score is -0.0035 (inactive) in assay [4] and -0.999 in assay [12].
